# ChEMBL document CHEMBL3988442, “University of Dundee, Small-Polar-MMV Screening Library” (2021)
# About 13,000 (27%) of roughly 48,000 compounds showed an effect of 50% or more. Some of the results follow.
# Test system: Wolbachia pipientis
# Experiment: Anti-Wolbachia Cell-Based Screen
# Format: functional
# Parameters: scale not given: in the data most compounds retested in dose-response had high values
# Conditions: 5 µM
row,Structure (SMILES),Percent Effect [%]
1,CCNC(=O)N1CCC(NC(=O)NCCc2cc3ccccc3o2)C1 (stereo unspecified),-2.435
2,NC(=O)NCCC(=O)N1CCC(c2cc(Cc3ccccc3)n[nH]2)CC1,-24.35
3,Cc1ccc(C(C(=O)O)N(C)CCCN2CCOCC2)c(C)c1 (stereo unspecified),-9.259
4,COc1ccccc1OC1CCN(C(=O)c2cnc(C)cc2C)CC1,-3.522
5,CCc1ccc(NC(=O)C2CCN(C(=O)COC)CC2)cc1,-3.205
6,Cc1csc(CNC(=O)Nc2cc(C(F)(F)F)c[nH]c2=O)n1,-4.751
7,CN(C)[C@@H]1COC[C@@H]2CN(Cc3ccc4c(c3)OCO4)C[C@@H]21.O=C(O)C(F)(F)F.O=C(O)C(F)(F)F,-14.92
8,O=C1CC(c2ccc(F)cc2)Cc2[nH]c(=O)c(C(=O)O)cc21 (stereo unspecified),-7.153
9,Cc1cccc(CO[C@@H]2C[C@H]3CN(C(=O)c4cnccn4)CCN3C2)n1,-10.31
10,CC(C)NC(=O)CN(C)C(=O)c1c(Cl)c2ccccc2n1C,7.479
11,CCc1noc(CN2CCCC2C(=O)OCc2ccccc2)n1 (stereo unspecified),6.169
12,CC1N(CC2CC2)C(=O)COC12CCN(C(=O)c1ccno1)CC2 (stereo unspecified),-9.759
13,N#Cc1c(F)cccc1NCCCOCC1CCOC1 (stereo unspecified),-17.11
14,Cn1cc(CN2CCCN(C(=O)c3cn4ccccc4n3)CC2)cn1,23.55
15,c1ccc2sc(N3CCCC(Cn4cncn4)C3)nc2c1 (stereo unspecified),2.326
16,O=C(NCCn1ccc(-c2ccncc2)n1)c1ccncc1,-0.4931
17,Cc1nc[nH]c1-c1nccn1CCN1CCOC1=O,102.9
18,CC(=O)NCCC(=O)Nc1sccc1C(=O)C(C)(C)C,21.69
19,Cc1cc(Br)c(O)c(-c2nc(N3CCCCC3)sc2C)c1,122.7
20,CC(C)CC(=O)NCc1cccc(OCCN(C)C2CCOCC2)c1,-19.6
21,COCCCNC(=O)C(C)(C)N(C)C1CCCC1,11.81
22,CCc1csc(CCNC(=O)CC2CCN(C(C)C)CC2)n1,8.427
23,O=C(O)CC[C@@H]1CN(c2ncnc3[nH]ccc23)CC[C@@H]1N1CCOCC1,-3.371
24,O=C(NCCN1CCOCC1)c1ccc(-n2ccc3ccccc32)s1,-14.37
25,CCC1=NN2C(=N)/C(=C\c3cccn3-c3ccc(Cl)cc3)C(=O)N=C2S1,96.44
26,Cc1ccc2nc(CNCCCN3CCCC3)cc(O)c2c1,-3.941

row,Structure (SMILES),Percent Effect [%]
1,CCn1c2c(ccc1=O)CC(N)CC2 (stereo unspecified),-10.57
2,COc1ccccc1N(C)S(=O)(=O)c1cc(C(=O)O)cs1,22.41
3,Cc1ccccc1-c1cc(C(=O)NCCN2CCCS2(=O)=O)[nH]n1,-0.2577
4,CCN1CCN(Cc2c(-c3ccco3)[nH]c3ncccc23)CC1,126
5,CCOCC1CN(C(=O)c2ccoc2)Cc2nn(C)cc21 (stereo unspecified),-3.903
6,CC(NC(=O)NC1CCN(Cc2ccncc2)CC1)c1cccc(F)c1 (stereo unspecified),10.76
7,CC(C)c1cc(C(=O)O)nc2[nH]c(=O)[nH]c(=O)c12,113.5
8,CCc1cc(O)nc(C2CCCN2C(=O)COC)n1 (stereo unspecified),126
9,CC(=O)N1CCCC(C(=O)NCCOc2cc(C)cc(C)c2)C1 (stereo unspecified),99.72
10,Cn1cc(C(=O)CC2CCCN2C(=O)c2ccc(Cl)o2)cn1 (stereo unspecified),3.308
11,CCOc1ccc(Cl)c(C(=O)N2CCN(c3cnccn3)CC2)n1,0.9998
12,Cn1cnnc1CN1CCC2(CCCN(C3CCCCC3)C2=O)C1 (stereo unspecified),111.9
13,CC(c1ccccn1)N(C)Cc1ccc(CCC(C)(C)O)cc1 (stereo unspecified),6.636
14,O=C(NCCNc1cc(-n2cccc2)ncn1)c1cccs1,19.24
15,COC(=O)N1CCC(c2nnc(Cn3ccnc3)n2C)CC1,110.5
16,Cc1csc(CN(C)C(=O)C2CCC(=O)N(CCN(C)C)C2)n1 (stereo unspecified),2.129
17,CCN(CC)S(=O)(=O)c1cccc(C(=O)N(C)Cc2ccsc2)c1,98.21
18,CCn1c(C)nnc1CN(C)C1CCN(CCn2cccn2)C1 (stereo unspecified),0.3298
19,CCC(O)CN(Cc1cccc(C(=O)N(C)C)c1)c1ccccc1 (stereo unspecified),6.575
20,Cc1ccc(-c2ccc(C(=O)NCC(N)=O)c(F)c2)cc1,-9.702
21,Cc1cc(C(=O)N2CCC(n3cc(CO)nn3)CC2)ccc1F,2.644
22,O=C(c1ccccc1)C1CCN(c2cncc(-n3cccn3)n2)CC1,6.831
23,CNC(=O)C1CN(C(=O)c2ccncc2)CCN(S(C)(=O)=O)C1 (stereo unspecified),113
24,CC(C)(NC(=O)C1CCN(C2CCCCC2)CC1)c1nnc(N)s1,3.743
25,Cc1ccc(O)c(CN2CCn3nc(C(=O)N4CCCC4)cc3C2)n1,-10.87
26,NC(=O)CS(=O)(=O)Cc1ccc(F)cc1,3.461

row,Structure (SMILES),Percent Effect [%]
1,O=C(C1CCCO1)N1C[C@@H]2CCN(c3cnccn3)C[C@@H]2C1.O=C(O)C(F)(F)F (stereo partly specified),102.5
2,CC(=O)c1c(F)cccc1NC1CCN(C(=O)CC(C)C)CC1,-2.175
3,CC(Cn1cncn1)NC(=O)NCC(C)(C)Cc1ccccc1 (stereo unspecified),-14.88
4,CSc1ccccc1CN1C[C@H]2CC[C@@H]1CN(Cc1[nH]cnc1C)C2,-3.423
5,Cc1cc(C)c(S(=O)(=O)Nc2ccccc2CC(F)(F)F)cc1C(=O)O,3.88
6,CCC1CN(CC(=O)Nc2cc(C)nn2C)CCO1 (stereo unspecified),11.37
7,CCCN(Cc1cnn(C)c1)CC1CCCN(S(C)(=O)=O)C1 (stereo unspecified),-6.058
8,Cc1ccsc1[C@@H]1CCN(C(=O)CCOc2ccccc2)C[C@H]1O,-3.102
9,CN(C)c1cc(CNC(=O)c2cnccn2)ccn1,139.9
10,CCc1cccc(OCC(=O)N2CCCC(n3cncn3)C2)c1 (stereo unspecified),9.617
11,CN(C(=O)c1ccc(Cl)cn1)c1ccccc1S(C)(=O)=O,-14.63
12,Cc1cc(Br)cnc1N(C)CC1CCOC1 (stereo unspecified),110.5
13,CC(NCc1ccc(F)cc1)c1ccc2[nH]c(=O)[nH]c2c1 (stereo unspecified),94.79
14,Cc1ccc(F)cc1C(=O)NCc1ccc(C(=O)O)o1,7.122
15,CC(C)n1ccnc1C1CCCN(c2ccnc3ccccc23)C1 (stereo unspecified),-21.91
16,Cc1occc1C(=O)N1CCO[C@H]2[C@H](Oc3cccnc3)CC[C@@H]21.O=C(O)C(F)(F)F,-18.12
17,COCc1nn(CC2CC2)c2c1CN(C(=O)c1ccno1)CC2,1.769
18,COc1ccccc1OC1CCN(C(=O)CCCn2ccnc2)CC1,6.898
19,COC(=O)c1cccc(C2CNCCN2C(C)=O)c1 (stereo unspecified),103.9
20,CSCCCN1CCc2nc(N(C)C)nc(N3CCC(O)CC3)c2C1,3.21
21,CCN(C(=O)c1ccccc1I)C1CC(=O)NC1=O (stereo unspecified),4.049
22,CC(=O)Nc1cccc([C@H]2C[C@@H](NC(C)=O)CCO2)c1,88.4
23,NC(=O)C1CCN(C(=O)c2ccc(Cn3cc(Br)cn3)cc2)CC1,-10.39
24,COc1ccc(F)cc1S(=O)(=O)NCC(O)c1sccc1C (stereo unspecified),28.76
25,Cc1ncccc1C(=O)Nc1cccc2c1C(=O)NC2,-1.694
26,CN1C(=O)C2(CCN(C(=O)c3ccccc3)CC2)c2cccc(F)c21.Cl,2.069

row,Structure (SMILES),Percent Effect [%]
1,Fc1ccc(OC2CCN(Cc3nnc(-c4ccco4)o3)CC2)cc1,0.5253
2,COc1ccc(C(CC(=O)O)NC(=O)c2cc(C)on2)cc1 (stereo unspecified),2.487
3,CCn1cc(CN2CCCN(C(=O)c3ccccc3C)CC2)cn1,154.9
4,Cc1cccnc1C(=O)N1CCC(Cc2cnc3[nH]ccc3c2)CC1,75.79
5,O=C(O)C(F)(F)F.O=C(O)C(F)(F)F.O=C(O)c1c(-c2cncnc2)ncc2c1CCN(Cc1ccco1)C2,112.5
6,COCCNC(=O)[C@@H]1C[C@@H]2CCN(c3ncccn3)C[C@H]2O1.O=C(O)C(F)(F)F,90.69
7,CCC(CC#N)n1ccc(C(F)(F)F)n1 (stereo unspecified),100.1
8,Cc1ccc(C(=O)OC(C)Cn2cccn2)c(=O)[nH]1 (stereo unspecified),-0.638
9,CCNC(=O)[C@@H]1C[C@H](NC(=O)c2ccccc2C#N)CN1CCCSC,-7.827
10,O=C(NCCN1CCOCC1)NCc1cccnc1-n1cccn1,-2.618
11,Cc1nc2sccn2c1CNc1cc(C(=O)O)ccc1F,-0.08043
12,O=C(c1cccnc1)N1CCc2[nH]nc(Nc3ccccc3)c2C1,125.3
13,O=C(CCNC(=O)C1CCCC1)NCc1cccnc1-n1cncn1,-1.584
14,CN1CC(=O)c2sc(NCCc3ccccc3)nc2C1,91.14
15,Cn1nc(Cn2cccc2)c2c1CN(Cc1ccsc1)C2.O=C(O)C(F)(F)F,0.5842
16,Cc1nc(C)n(CC2CN(c3ncnc4[nH]ccc34)CCO2)n1 (stereo unspecified),9.938
17,COCCCN(C)c1nc(-c2ccncc2)nc(C)c1C,-12.12
18,COc1ccc(F)c(CN2CCCC3(CCN(S(C)(=O)=O)C3)C2)c1 (stereo unspecified),-4.467
19,O=C(O)c1ccc(C2CCCN(Cc3ccc(-c4cc[nH]n4)o3)C2)cc1 (stereo unspecified),112.5
20,Cc1nccn1CCCC(=O)Nc1nc(C(C)C)nn1C,-14.12
21,CC(C)C(NC(=O)c1ccc(N2CCOCC2)nc1)c1cccs1 (stereo unspecified),15.66
22,O=C(O)[C@H]1OCC(=O)N(Cc2cccc(Cl)c2)[C@@H]1c1ccccc1,97.67
23,CNC(=O)[C@@H]1CN(C(=O)CCOC)C[C@H]1c1ccnc(N2CCCC2)n1.Cl,97.41
